Source: paper PMC5540273 (PLoS ONE, 2017)

How the values were obtained:
Conditions in all cases: concentration: 1 μM,replicates: in singlicate; n = 1
TNNI3K = tested on: TNNI3K
TRKA = tested on: T1, TRKA
T1 construct: gene NTRK1

TRKB = tested on: TRKB
TRKC = tested on: T2, TRKC
T2 construct: gene NTRK3

TRPM6 = tested on: TRPM6
TSSK1B = tested on: TSSK1B
TSSK3 = tested on: TSSK3
TTK = tested on: TTK
TXK = tested on: TXK
[1] = tested on: TYK2(JH1domain-catalytic)
[2] = tested on: TYK2(JH2domain-pseudokinase)
TYRO3 = tested on: TYRO3
ULK1 = tested on: ULK1
ULK2 = tested on: ULK2
ULK3 = tested on: ULK3
VEGFR2 = tested on: T3, VEGFR2
T3 construct: gene KDR

VPS34 = tested on: T4, VPS34
T4 construct: gene PIK3C3

VRK2 = tested on: VRK2
WEE1 = tested on: WEE1
WEE2 = tested on: WEE2
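Note: KINOMEscan kinase panel screen.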

## C[C@H]1Oc2cc(cnc2N)-c2c(nn(C)c2C#N)CN(C)C(=O)c2ccc(F)cc21
TNNI3K
  %Inh: 0%
TRKA
  %Inh: 97.7%
TRKB
  %Inh: 93.4%
TRKC
  %Inh: 78%
TRPM6
  %Inh: 0%
TSSK1B
  %Inh: 58%
TSSK3
  %Inh: 0%
TTK
  %Inh: 7%
TXK
  %Inh: 0%
[1]
  %Inh: 0%
[2]
  %Inh: 0%
TYRO3
  %Inh: 5%
ULK1
  %Inh: 0%
ULK2
  %Inh: 0%
ULK3
  %Inh: 0%
VEGFR2
  %Inh: 3%
VPS34
  %Inh: 0%
VRK2
  %Inh: 42%
WEE1
  %Inh: 0%
WEE2
  %Inh: 16%

## Cc1ccc2c(-c3ccncc3)c(-c3ccc(F)cc3)nn2c1.Cl [GW461484]
TNNI3K
  %Inh: 5%
TRKA
  %Inh: 18%
TRKB
  %Inh: 0%
TRKC
  %Inh: 2%
TRPM6
  %Inh: 8%
TSSK1B
  %Inh: 9%
TSSK3
  %Inh: 9%
TTK
  %Inh: 0%
TXK
  %Inh: 0%
[1]
  %Inh: 0%
[2]
  %Inh: 2%
TYRO3
  %Inh: 0%
ULK1
  %Inh: 7%
ULK2
  %Inh: 0%
ULK3
  %Inh: 23%
VEGFR2
  %Inh: 2%
VPS34
  %Inh: 0%
VRK2
  %Inh: 0%
WEE1
  %Inh: 3%
WEE2
  %Inh: 1%

## Cl.Cl.Nc1nc(-c2ccc3c(N)n[nH]c3c2)cc(N2CCCC(NC(=O)c3ccccc3)C2)n1 (centres unmarked) [GSK2286775]
TNNI3K
  %Inh: 0%
TRKA
  %Inh: 0%
TRKB
  %Inh: 0%
TRKC
  %Inh: 0%
TRPM6
  %Inh: 46%
TSSK1B
  %Inh: 13%
TSSK3
  %Inh: 10%
TTK
  %Inh: 0%
TXK
  %Inh: 100%
[1]
  %Inh: 0%
[2]
  %Inh: 38%
TYRO3
  %Inh: 0%
ULK1
  %Inh: 11%
ULK2
  %Inh: 2%
ULK3
  %Inh: 36%
VEGFR2
  %Inh: 9%
VPS34
  %Inh: 0%
VRK2
  %Inh: 0%
WEE1
  %Inh: 18%
WEE2
  %Inh: 0%

## Cc1cc2cn[nH]c2cc1-c1cccc2c(N)c(C(N)=O)nnc12
TNNI3K
  %Inh: 0%
TRKA
  %Inh: 51%
TRKB
  %Inh: 66%
TRKC
  %Inh: 54%
TRPM6
  %Inh: 75%
TSSK1B
  %Inh: 0%
TSSK3
  %Inh: 28%
TTK
  %Inh: 34%
TXK
  %Inh: 95.4%
[1]
  %Inh: 71%
[2]
  %Inh: 65%
TYRO3
  %Inh: 15%
ULK1
  %Inh: 28%
ULK2
  %Inh: 30%
ULK3
  %Inh: 50%
VEGFR2
  %Inh: 13%
VPS34
  %Inh: 19%
VRK2
  %Inh: 21%
WEE1
  %Inh: 12%
WEE2
  %Inh: 29%

## Cc1n[nH]c2ccc(-c3cc(OC[C@@H](N)Cc4ccccc4)cnc3-c3ccoc3)cc12.O=C(O)C(F)(F)F.O=C(O)C(F)(F)F [GSK507358]
TNNI3K
  %Inh: 0%
TRKA
  %Inh: 0%
TRKB
  %Inh: 0%
TRKC
  %Inh: 15%
TRPM6
  %Inh: 0%
TSSK1B
  %Inh: 0%
TSSK3
  %Inh: 6%
TTK
  %Inh: 0%
TXK
  %Inh: 0%
[1]
  %Inh: 7%
[2]
  %Inh: 19%
TYRO3
  %Inh: 0%
ULK1
  %Inh: 0%
ULK2
  %Inh: 8%
ULK3
  %Inh: 22%
VEGFR2
  %Inh: 0%
VPS34
  %Inh: 0%
VRK2
  %Inh: 33%
WEE1
  %Inh: 35%
WEE2
  %Inh: 15%

## Cl.Cl.NC[C@H](Cc1ccc(C(F)(F)F)cc1)NC(=O)c1cc(Br)c(-c2ccnc3[nH]ccc23)s1 [GSK1487252]
TNNI3K
  %Inh: 13%
TRKA
  %Inh: 86%
TRKB
  %Inh: 67%
TRKC
  %Inh: 74%
TRPM6
  %Inh: 0%
TSSK1B
  %Inh: 0%
TSSK3
  %Inh: 2%
TTK
  %Inh: 10%
TXK
  %Inh: 0%
[1]
  %Inh: 3%
[2]
  %Inh: 16%
TYRO3
  %Inh: 0%
ULK1
  %Inh: 5%
ULK2
  %Inh: 19%
ULK3
  %Inh: 6%
VEGFR2
  %Inh: 34%
VPS34
  %Inh: 0%
VRK2
  %Inh: 0%
WEE1
  %Inh: 0%
WEE2
  %Inh: 0%

## C[C@@H]1CCN(C(=O)CC#N)C[C@@H]1N(C)c1ncnc2[nH]ccc12
TNNI3K
  %Inh: 0%
TRKA
  %Inh: 0%
TRKB
  %Inh: 0%
TRKC
  %Inh: 0%
TRPM6
  %Inh: 0%
TSSK1B
  %Inh: 0%
TSSK3
  %Inh: 0%
TTK
  %Inh: 0%
TXK
  %Inh: 1%
TYRO3
  %Inh: 0%
ULK1
  %Inh: 0%
ULK2
  %Inh: 0%
ULK3
  %Inh: 0%
VEGFR2
  %Inh: 0%
VPS34
  %Inh: 0%
VRK2
  %Inh: 0%
WEE1
  %Inh: 0%
WEE2
  %Inh: 2%

## O=C(NCCCN1CCOC1=O)c1cnc(NCc2cc(Cl)ccc2Cl)nc1NC1CCCC1
TNNI3K
  %Inh: 9%
TRKA
  %Inh: 15%
TRKB
  %Inh: 0%
TRKC
  %Inh: 4%
TRPM6
  %Inh: 2%
TSSK1B
  %Inh: 0%
TSSK3
  %Inh: 0%
TTK
  %Inh: 17%
TXK
  %Inh: 17%
[1]
  %Inh: 0%
[2]
  %Inh: 0%
TYRO3
  %Inh: 46%
ULK1
  %Inh: 0%
ULK2
  %Inh: 0%
ULK3
  %Inh: 0%
VEGFR2
  %Inh: 0%
VPS34
  %Inh: 0%
VRK2
  %Inh: 7%
WEE1
  %Inh: 0%
WEE2
  %Inh: 0%
